From PubChem BioAssay (NCI) come the findings set out here.

About 83,000 compounds went through this panel and 20% of them were active in at least one assay; those are over-represented in the sample as a whole.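 Method: cells in 96-well plates; compound added at one concentration; 48 h incubation; percent growth measured; values under 10 scored active.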 Values without a mark were called inactive. Calls of active or inactive are those of the source.

This assay deals with HOP-92 NSCLC. The assay can be described thus: NCI-60 one-dose screen, 48 h (100 = growth as untreated, 0 = no growth, -100 = all killed). Particulars: 10 µM unless noted.
As for `Cc1cc(=O)[nH]c2c(C#N)cnn12`, the growth is 109%. In the case of `COCCn1c(-c2csc(-c3cn(C)c4ccc(OC)cc34)n2)cc2cccnc21`, the growth is 67.5%.

For `COC(=O)[C@]1(C)CCC[C@]2(C)[C@H]3C[C@H]4C(C(C)C)=C[C@]3(CC[C@H]21)[C@H]1[C@@H]4[C@@H](OCCC#N)CC[C@@H]1OCCC#N`, the growth is 26.2%. For `O=C(NCCCCNC(=O)OCc1ccc2c(Cl)cc(Cl)c(O)c2n1)OCc1ccc2c(Cl)cc(Cl)c(O)c2n1` the value was 48.5%; for `COC(=O)c1c2c(c(C)[n+]([O-])c1C)C(=O)C=C(NCc1ccc(Br)cc1)C2=O`, -53.8% (active); for `CCCCCCNC(=O)Oc1ccc(/C(=C(/C)Cc2ccc(OC)cc2)c2ccc(OCCCN(C)C)cc2)cc1`, 25%. In the case of `CCCCCCC1(C)NCCO1` (configuration not stated), the growth was 102%. Consider `CC[C@]12C=CCN3CC[C@@]4(c5cc(NC(=O)CCC(=O)OCc6cn(Cc7ccc(F)cc7)nn6)c(OC)cc5N(C)[C@H]4[C@@](O)(C(=O)OC)[C@@H]1OC(C)=O)[C@@H]32`, for which the growth was 92.5%. `Oc1c(Cl)cc(Cl)c2ccc(Cn3cc(-c4cc(C(F)(F)F)cc(C(F)(F)F)c4)nn3)nc12`: the growth was 24.8%. Consider `O=C1C(Cl)=C(Oc2ccccc2)C(=O)c2ccccc21`, for which the growth is 72.6%. For the compound `COc1ccccc1Nc1nc2c(s1)C1=CC[C@H]3[C@@H]4CC[C@H]([C@H](C)CCCC(C)C)[C@@]4(C)CC[C@@H]3[C@@]1(C)CC2`, the growth is 90.8%. Turning to `N#Cc1cccc(-c2c(-c3ccc4ccccc4c3)oc3ccccc3c2=O)c1`, the growth is 51.8%.
